# Paper PMC7862700, “An all-to-all approach to the identification of sequence-specific readers for epigenetic DNA modifications on cytosine”
# Columns and labels:
# Assay in all cases: DAPPL (digital affinity profiling via proximity ligation, sequencing); 10 mM Tris-HCl pH 7.5, 50 mM NaCl, 1 mM DTT, 4% glycerol, room temperature, 30 min; GST-TFs on glutathione beads, 16-mer random dsDNA library, 0.1% formaldehyde crosslink after washing; high values mean tight binding
# Details in all cases: protein: recombinant; tags: N-terminal GST; dsDNA, one strand shown
# ELK4 = molecular target: T1, ELK4 (Homo sapiens, UniProt P28324-2 1-405)
# T1 sequence: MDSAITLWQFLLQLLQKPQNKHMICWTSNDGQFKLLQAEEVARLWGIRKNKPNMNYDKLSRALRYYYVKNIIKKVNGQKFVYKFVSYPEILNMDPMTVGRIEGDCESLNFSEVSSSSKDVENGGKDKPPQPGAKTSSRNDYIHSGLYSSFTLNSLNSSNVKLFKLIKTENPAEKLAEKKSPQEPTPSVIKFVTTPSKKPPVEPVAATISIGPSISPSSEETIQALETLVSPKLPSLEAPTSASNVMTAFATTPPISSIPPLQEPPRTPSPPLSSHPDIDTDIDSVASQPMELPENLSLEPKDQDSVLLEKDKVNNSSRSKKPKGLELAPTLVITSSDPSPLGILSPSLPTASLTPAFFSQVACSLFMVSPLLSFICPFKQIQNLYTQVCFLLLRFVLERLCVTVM
# How it was run: (§1)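 Yeast served to express human transcription factors as GST fusions, which were then captured on glutathione beads and labelled with DNA barcodes. Pooled with a tag-only sample, they were incubated with 200 nmole of a 16-mer random double-stranded DNA library for 30 min at room temperature in Tris/NaCl/DTT/glycerol buffer, washed, crosslinked with 0.1% formaldehyde, ligated by proximity, amplified by PCR and sequenced. Dividing each hexamer's read frequency for a factor by its frequency for the tag-only sample gives the binding signal.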
# ETV2 = molecular target: T2, ETV2 (Homo sapiens, UniProt O00321 1-342)
# T2 sequence: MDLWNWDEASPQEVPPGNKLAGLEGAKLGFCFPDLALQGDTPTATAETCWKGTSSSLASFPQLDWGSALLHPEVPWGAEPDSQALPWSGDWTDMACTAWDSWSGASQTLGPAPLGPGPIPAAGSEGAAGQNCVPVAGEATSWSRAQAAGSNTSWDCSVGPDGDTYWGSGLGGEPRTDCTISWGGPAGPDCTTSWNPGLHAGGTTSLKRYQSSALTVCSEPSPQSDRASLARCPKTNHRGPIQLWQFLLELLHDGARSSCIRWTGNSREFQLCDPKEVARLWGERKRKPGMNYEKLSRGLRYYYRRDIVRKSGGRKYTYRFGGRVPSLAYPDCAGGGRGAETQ
# How it was run: as §1
# ELF3 = molecular target: T3, ELF3 (Homo sapiens, UniProt P78545 1-371)
# T3 sequence: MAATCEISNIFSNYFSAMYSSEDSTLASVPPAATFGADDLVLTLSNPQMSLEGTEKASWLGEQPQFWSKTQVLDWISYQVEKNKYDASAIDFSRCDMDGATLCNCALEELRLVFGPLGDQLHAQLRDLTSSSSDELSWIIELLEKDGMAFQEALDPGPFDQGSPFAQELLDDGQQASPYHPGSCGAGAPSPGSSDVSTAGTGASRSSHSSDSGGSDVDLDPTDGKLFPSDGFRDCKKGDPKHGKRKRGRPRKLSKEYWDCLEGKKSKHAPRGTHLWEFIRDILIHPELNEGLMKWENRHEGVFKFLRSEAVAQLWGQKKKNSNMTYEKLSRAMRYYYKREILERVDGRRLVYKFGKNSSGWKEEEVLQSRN
# How it was run: as §1
# SPDEF = molecular target: T4, SPDEF (Homo sapiens, UniProt O95238 1-335)
# T4 sequence: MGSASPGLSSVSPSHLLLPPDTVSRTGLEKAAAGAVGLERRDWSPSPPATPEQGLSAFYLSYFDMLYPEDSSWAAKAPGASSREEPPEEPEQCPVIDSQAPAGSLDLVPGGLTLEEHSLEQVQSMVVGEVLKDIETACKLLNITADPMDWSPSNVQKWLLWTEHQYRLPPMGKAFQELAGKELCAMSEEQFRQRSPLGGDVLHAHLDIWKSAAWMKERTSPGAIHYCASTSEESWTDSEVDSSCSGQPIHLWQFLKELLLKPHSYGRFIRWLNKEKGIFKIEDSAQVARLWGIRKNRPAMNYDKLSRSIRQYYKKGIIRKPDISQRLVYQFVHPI
# How it was run: as §1
# EHF = molecular target: T5, EHF (Homo sapiens, UniProt Q9NZC4 1-300)
# T5 sequence: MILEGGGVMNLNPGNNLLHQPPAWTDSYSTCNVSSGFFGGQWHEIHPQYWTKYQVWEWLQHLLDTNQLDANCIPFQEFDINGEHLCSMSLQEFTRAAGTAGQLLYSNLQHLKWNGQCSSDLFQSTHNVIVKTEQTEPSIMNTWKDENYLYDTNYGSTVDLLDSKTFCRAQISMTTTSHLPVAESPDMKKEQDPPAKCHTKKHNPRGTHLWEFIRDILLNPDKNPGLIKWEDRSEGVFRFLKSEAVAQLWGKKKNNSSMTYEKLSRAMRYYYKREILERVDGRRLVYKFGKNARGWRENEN
# How it was run: as §1
# SPI1 = SPI1 (Homo sapiens, UniProt P17947 1-270)
# How it was run: as §1
# ETV7 = molecular target: T6, ETV7 (Homo sapiens, UniProt Q9Y603 1-341)
# T6 sequence: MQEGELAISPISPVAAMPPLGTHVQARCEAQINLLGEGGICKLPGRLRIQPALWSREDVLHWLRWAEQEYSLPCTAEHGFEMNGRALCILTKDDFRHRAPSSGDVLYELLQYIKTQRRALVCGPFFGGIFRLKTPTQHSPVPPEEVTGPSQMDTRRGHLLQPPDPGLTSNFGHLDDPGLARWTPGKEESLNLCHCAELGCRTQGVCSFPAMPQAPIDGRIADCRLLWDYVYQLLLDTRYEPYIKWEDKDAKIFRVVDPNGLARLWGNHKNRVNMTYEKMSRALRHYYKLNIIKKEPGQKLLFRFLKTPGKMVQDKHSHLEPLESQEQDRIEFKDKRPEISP
# How it was run: as §1
# ELK1 = molecular target: T7, ELK1 (Homo sapiens, UniProt P19419 1-428)
# T7 sequence: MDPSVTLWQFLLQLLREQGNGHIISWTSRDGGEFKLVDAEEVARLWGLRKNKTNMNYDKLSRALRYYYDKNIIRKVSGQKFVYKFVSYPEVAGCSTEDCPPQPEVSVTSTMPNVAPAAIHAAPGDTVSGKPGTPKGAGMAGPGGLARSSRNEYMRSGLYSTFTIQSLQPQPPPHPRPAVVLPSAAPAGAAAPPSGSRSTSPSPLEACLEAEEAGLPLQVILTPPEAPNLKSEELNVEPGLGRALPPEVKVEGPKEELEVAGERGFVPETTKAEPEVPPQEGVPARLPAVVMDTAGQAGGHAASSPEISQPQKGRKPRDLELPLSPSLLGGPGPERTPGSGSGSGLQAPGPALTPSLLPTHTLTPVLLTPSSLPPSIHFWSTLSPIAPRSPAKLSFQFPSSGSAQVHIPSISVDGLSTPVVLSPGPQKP
# How it was run: as §1
# FEV = molecular target: T8, FEV (Homo sapiens, UniProt Q99581 1-238)
# T8 sequence: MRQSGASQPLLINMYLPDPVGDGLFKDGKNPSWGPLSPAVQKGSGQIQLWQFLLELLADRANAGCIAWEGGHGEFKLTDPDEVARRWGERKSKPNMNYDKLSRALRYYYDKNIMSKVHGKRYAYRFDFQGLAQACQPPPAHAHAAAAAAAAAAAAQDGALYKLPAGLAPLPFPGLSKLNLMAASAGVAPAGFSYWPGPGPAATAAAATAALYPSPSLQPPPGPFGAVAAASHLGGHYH
# How it was run: as §1
# GABPA = molecular target: T9, GABPA (Homo sapiens, UniProt Q06546 1-454)
# T9 sequence: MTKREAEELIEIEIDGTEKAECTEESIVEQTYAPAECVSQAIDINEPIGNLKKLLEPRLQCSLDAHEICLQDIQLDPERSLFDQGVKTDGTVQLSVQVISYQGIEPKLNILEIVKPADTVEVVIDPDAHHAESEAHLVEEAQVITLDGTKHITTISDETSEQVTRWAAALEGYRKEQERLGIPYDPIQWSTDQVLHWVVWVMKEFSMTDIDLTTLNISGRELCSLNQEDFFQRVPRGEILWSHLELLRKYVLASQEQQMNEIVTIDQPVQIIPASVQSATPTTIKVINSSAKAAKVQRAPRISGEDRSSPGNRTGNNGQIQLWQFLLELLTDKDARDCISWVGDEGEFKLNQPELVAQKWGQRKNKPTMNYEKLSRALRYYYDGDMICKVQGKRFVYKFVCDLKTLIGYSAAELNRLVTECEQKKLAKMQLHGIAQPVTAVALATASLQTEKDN
# How it was run: as §1
# SPIB = SPIB (Homo sapiens, UniProt Q01892 1-262)
# Sequence of SPIB (Q01892 whole entry): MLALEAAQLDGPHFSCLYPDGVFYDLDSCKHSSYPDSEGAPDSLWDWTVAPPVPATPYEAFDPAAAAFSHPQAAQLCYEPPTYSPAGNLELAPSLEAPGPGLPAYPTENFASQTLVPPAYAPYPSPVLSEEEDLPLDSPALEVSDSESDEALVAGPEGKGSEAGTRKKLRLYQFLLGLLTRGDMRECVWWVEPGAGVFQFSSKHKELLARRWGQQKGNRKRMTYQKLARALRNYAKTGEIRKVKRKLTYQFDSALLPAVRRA
# How it was run: as §1
# CRX = CRX (Homo sapiens, UniProt O43186 1-299)
# Sequence of CRX (O43186 whole entry): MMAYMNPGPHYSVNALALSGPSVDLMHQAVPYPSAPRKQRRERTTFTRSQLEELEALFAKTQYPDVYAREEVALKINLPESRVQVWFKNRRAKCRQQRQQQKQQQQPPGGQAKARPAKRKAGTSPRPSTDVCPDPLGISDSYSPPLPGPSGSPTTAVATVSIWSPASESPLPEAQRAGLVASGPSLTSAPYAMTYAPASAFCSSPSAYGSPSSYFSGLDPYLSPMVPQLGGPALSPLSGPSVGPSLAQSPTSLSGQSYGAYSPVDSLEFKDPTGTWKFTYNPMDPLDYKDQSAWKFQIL
# How it was run: as §1
# ETS2 = molecular target: T10, ETS2 (Homo sapiens, UniProt P15036 1-469)
# T10 sequence: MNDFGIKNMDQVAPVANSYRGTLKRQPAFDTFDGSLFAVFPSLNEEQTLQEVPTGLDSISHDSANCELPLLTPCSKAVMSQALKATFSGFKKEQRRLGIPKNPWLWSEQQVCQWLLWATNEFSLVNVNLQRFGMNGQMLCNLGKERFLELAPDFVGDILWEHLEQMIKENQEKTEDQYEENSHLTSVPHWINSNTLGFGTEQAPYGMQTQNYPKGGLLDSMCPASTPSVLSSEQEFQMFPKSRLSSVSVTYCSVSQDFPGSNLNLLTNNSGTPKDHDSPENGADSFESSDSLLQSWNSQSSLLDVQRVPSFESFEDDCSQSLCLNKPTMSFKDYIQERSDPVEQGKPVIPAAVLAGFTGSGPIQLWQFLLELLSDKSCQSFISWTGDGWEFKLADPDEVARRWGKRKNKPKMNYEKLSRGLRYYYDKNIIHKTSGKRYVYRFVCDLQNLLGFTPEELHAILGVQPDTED
# How it was run: as §1
# ETV3 = molecular target: T11, ETV3 (Homo sapiens, UniProt P41162-2 1-143)
# T11 sequence: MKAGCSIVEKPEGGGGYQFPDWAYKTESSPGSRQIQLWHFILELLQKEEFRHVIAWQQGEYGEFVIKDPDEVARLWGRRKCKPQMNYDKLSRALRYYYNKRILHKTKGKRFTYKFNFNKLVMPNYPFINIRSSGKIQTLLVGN
# How it was run: as §1
# ETV6 = ETV6 (Homo sapiens, UniProt P41212 1-452)
# Sequence of ETV6 (P41212 whole entry): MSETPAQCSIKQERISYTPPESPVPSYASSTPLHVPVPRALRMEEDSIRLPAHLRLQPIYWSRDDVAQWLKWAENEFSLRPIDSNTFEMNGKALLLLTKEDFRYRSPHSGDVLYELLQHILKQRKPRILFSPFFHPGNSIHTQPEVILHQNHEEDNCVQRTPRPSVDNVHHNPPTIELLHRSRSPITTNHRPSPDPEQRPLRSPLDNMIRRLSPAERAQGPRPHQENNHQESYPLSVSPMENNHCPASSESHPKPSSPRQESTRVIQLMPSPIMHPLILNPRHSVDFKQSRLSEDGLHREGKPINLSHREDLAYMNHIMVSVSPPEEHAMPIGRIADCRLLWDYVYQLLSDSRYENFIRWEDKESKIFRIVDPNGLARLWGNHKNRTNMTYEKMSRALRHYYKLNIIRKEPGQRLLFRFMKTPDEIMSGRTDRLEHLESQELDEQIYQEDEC
# How it was run: as §1
sequence,measurement,setting,value
TGTTAG,binding signal,ELK4,"1.13 fold enrichment (6-mer frequency, TF over GST control)"
same,binding signal,ETV2,"1.03 fold enrichment (6-mer frequency, TF over GST control)"
same,binding signal,ELF3,"1 fold enrichment (6-mer frequency, TF over GST control)"
same,binding signal,SPDEF,"1.03 fold enrichment (6-mer frequency, TF over GST control)"
GGCTGC,binding signal,EHF,"1.02 fold enrichment (6-mer frequency, TF over GST control)"
same,binding signal,SPI1,"1.01 fold enrichment (6-mer frequency, TF over GST control)"
same,binding signal,ELK4,"1 fold enrichment (6-mer frequency, TF over GST control)"
same,binding signal,ETV7,"1.14 fold enrichment (6-mer frequency, TF over GST control)"
GGCAGC,binding signal,ELK1,"1.02 fold enrichment (6-mer frequency, TF over GST control)"
same,binding signal,FEV,"1.02 fold enrichment (6-mer frequency, TF over GST control)"
same,binding signal,ETV2,"1.02 fold enrichment (6-mer frequency, TF over GST control)"
ATAACG,binding signal,ELK1,"1.04 fold enrichment (6-mer frequency, TF over GST control)"
same,binding signal,GABPA,"1 fold enrichment (6-mer frequency, TF over GST control)"
same,binding signal,SPI1,"1.01 fold enrichment (6-mer frequency, TF over GST control)"
same,binding signal,SPIB,"1.01 fold enrichment (6-mer frequency, TF over GST control)"
same,binding signal,CRX,"1 fold enrichment (6-mer frequency, TF over GST control)"
same,binding signal,ETS2,"1.05 fold enrichment (6-mer frequency, TF over GST control)"
same,binding signal,ETV3,"1.05 fold enrichment (6-mer frequency, TF over GST control)"
same,binding signal,ETV6,"1.03 fold enrichment (6-mer frequency, TF over GST control)"
